# Screening data deposited in PubChem by National Center for Advancing Translational Sciences (NCATS).
# Sampled rows, rich in hits. Any-hit rate of the full collection: about 9.3%.
# FLuc modulator = inhibits or activates purified firefly luciferase, miR-21 counter-screen; P08659; purified FLuc, Km substrates, luminescence inhibition; Potency, µM (series often up to 57.5 µM), hits mostly inhibitors; 360,000 compounds, 6.9% hits; also: nearly all actives have a fitted effect of over 55% in size
# Target sequence (P08659 whole entry, looked up): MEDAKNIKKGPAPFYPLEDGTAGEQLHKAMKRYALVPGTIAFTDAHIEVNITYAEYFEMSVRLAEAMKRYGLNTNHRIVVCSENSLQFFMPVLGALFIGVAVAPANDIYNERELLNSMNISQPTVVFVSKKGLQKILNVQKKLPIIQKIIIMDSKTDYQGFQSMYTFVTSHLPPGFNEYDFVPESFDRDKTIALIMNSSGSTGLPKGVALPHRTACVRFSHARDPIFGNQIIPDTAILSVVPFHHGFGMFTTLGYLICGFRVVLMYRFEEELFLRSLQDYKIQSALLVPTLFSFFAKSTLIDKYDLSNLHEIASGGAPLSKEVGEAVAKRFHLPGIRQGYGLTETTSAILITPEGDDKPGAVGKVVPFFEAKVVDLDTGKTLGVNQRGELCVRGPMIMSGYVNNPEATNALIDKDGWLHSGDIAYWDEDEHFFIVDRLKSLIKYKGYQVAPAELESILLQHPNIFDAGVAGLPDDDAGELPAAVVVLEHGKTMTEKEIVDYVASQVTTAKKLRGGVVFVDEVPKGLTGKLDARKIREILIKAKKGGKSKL
#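 Purified P. pyralis luciferase (10nM final) with 10uM D-luciferin and 10uM ATP (Km levels) in 50mM Tris acetate pH 7.5, 10mM Mg acetate, 0.01% Tween-20, 0.05% BSA; qHTS 6-point titration, ~60 µM downward; luminescence read.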
# SMN2 splice enh = increases expression of the SMN2 splice variant. AID 1458. HEK293 SMN2-luciferase splicing reporter, luminescence, 30-36 h. 210,000 compounds, 2.8% hits. Potency, µM (top dose mostly 46.1 µM), actives largely listed as activators; also: nearly all actives have a fitted effect of over 55% in size
#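 HEK293 cells carry an SMN2 minigene-luciferase reporter in which exon 7 inclusion puts luciferase in frame. Cells were seeded at 2000 cells/well, attached for 10-12 hours, then exposed to compounds for 30-36 hours at 37C before ONE-Glo luminescence.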
# ELG1 genotoxic = genotoxicity induction in ELG1-luciferase HEK293T cells; Potency, µM (top dose mostly 46 µM), actives largely listed as activators; AID 504466; 330,000 compounds, 1.3% hits; HEK293T ELG1-luciferase reporter, luminescence, 16 h; also: nearly all actives have a fitted effect of over 60% in size
#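 Screening used a luciferase reporter fused to human ELG1 in HEK293T cells. Luminescence was read on a CCD plate imager after 16 hr exposure and 30 min ONE-Glo incubation.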
# NPC1 promoter act = activates the NPC1 promoter; Huh7 NPC1 promoter luciferase reporter, 24 h; Potency, µM (titrated, usually from 9.22 µM), hits mostly activators; 320,000 compounds, 2.4% hits; also: nearly all actives have a fitted effect of over 60% in size
#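 NPC1 promoter–luciferase Huh7 cells; 24 h compound; luminescence.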
# Rab9 prom act = Rab9 promoter activation; Huh7 Rab9 promoter-luciferase reporter, luminescence, 24 h; 320,000 compounds, 2.8% hits; Potency, µM (top dose mostly 9.22 µM), most hits filed as activators; AID 485297; also: nearly all actives have a fitted effect of over 60% in size
#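 Rab9 promoter-driven luciferase in stably transfected Huh7 cells; 1500 cells/well rested 2 h, exposed to compound in DMSO for 24 h at 37 °C, 5% CO2. Luminescence read 10 min after adding luciferase reagent at ambient temperature.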
# ELG1 DNA repair = blocks ELG1-dependent DNA repair in HEK293T cells. HEK293T ELG1-luciferase reporter, luminescence, 16 h; DNA damage induced by 5-fluorouridine. 330,000 compounds, 2.3% hits. AID 504467. Potency, µM (highest dose often 46.1 µM), actives largely listed as inhibitors; also: nearly all actives have a fitted effect of over 55% in size
#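 Step one: seed 2,000 cells per well. Step two: pin-transfer compound or DMSO alongside 5-fluorouridine. Step three: incubate 16 hr, 37 °C, 5% CO2. Step four: add ONE-Glo, wait 30 min, read luminescence.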
# Numbers stand for hits; . = inactive; ? = inconclusive; / = no result shown; [ ] = dose if it differs, or a comment. Calls follow the shape of the dose curve; as a rule, active = well fitted curve in the direction sought with a large enough effect; inconclusive = small, poorly fitted or top-dose-only effect, or another doubt; inactive = no such curve, though single readings can be large; an effect the other way counts as inactive or inconclusive.
SMILES,FLuc modulator,SMN2 splice enh,ELG1 genotoxic,NPC1 promoter act,Rab9 prom act,ELG1 DNA repair
CC(C)(C)c1ccc2c(c1)C(=O)c1ccccc1C2=O,1.35µM,/,?,0.891µM,0.562µM,?
CCC(C)Oc1cc(-c2ccnc(Nc3cccc(Cl)c3)n2)ccn1 (stereo unspecified),.,/,.,.,.,?
CCCN(CCC)c1ncnc2c1cnn2-c1ccc(OC)cc1,2.4µM,?,1.2µM,0.71µM,0.45µM,?
Cc1cccc(-n2ncc3c(N)ncnc32)c1,?,.,?,?,?,.
Cc1ccccc1/C=C\c1nc2ccccc2c(=O)n1Cc1ccccc1,.,.[1.84 µM],.,.,.,29µM
CC(=O)Nc1ccc(-c2csc(NC(=O)Cc3cccc(F)c3)n2)cc1,.,/,.,.,.,18µM
O=C(CSCc1cccc(Cl)c1)N/N=C/c1ccc(OCC(=O)N2CCCCC2)cc1,.,.,.,.,.,.
COc1cccc(-c2cc(C(=O)Nc3cccc(O)c3)no2)c1,0.43µM,.,?,?,?,?
Cc1ccc(-n2c(C)cc(C(=O)COC(=O)c3c(C)noc3C)c2C)cc1,3.4µM,.,.,?,?,?
Cc1nnc(SCc2cccc(CSc3nnc(C)s3)c2)s1,?,.,?,?,?,?
Cc1nc(C(=O)NCCC(C)C)sc1C1(C)CC(c2ccccc2)=NO1 (stereo unspecified),.,/,.,.,.,13µM
CCCCC(=O)Nc1ccc(NC(=O)c2ccc3c(c2)OCO3)cc1OC,10.7µM,.,.,.,.,.
COc1cc(OC)c(OC)cc1/C=N/NC(=O)c1ccc2nc[nH]c2c1,11µM,/,.,.,.,.
Cc1oc(-c2cccc(F)c2)nc1CN1CCCCC1CCc1ccccn1 (stereo unspecified),.,/,.,.,.,.
O=C(Nc1nc(-c2ccc(F)c(F)c2)cs1)C1=COCCO1,?,/,.,.,?,?
Cn1c(N)c(C(=O)COC(=O)c2cc(-c3ccco3)nc3ccccc23)c(=O)n(C)c1=O,?,.,.,.,.,12µM
CCC(=O)Nc1ccc(N2CCN(C(=O)c3cccs3)CC2)cc1,.,.,.,.,.,.
C[C@H]1CCC(=O)N(CCSc2ccc(Br)cc2)CC1,?,/,.,.,?,?
COc1cc(Nc2cc(C)nc3ncnn23)cc(OC)c1,.,?,23µM,.,.,?
CCOCCCNC(=O)N1CCOCC1,.,.,.,.,.,.
CNCC(O)COc1ccccc1 (stereo unspecified),.,.,.,.,.,.
CC(C)c1ccc(/C=N/NC(=O)c2cccc(Cl)c2)cc1,2.7µM,16µM,21µM,2.8µM,2.8µM,?
COc1ccc(S(=O)(=O)N2CCC(C(=O)Nc3ccccc3)CC2)cc1OC,.,.,/,/,/,/
Clc1ccc(Cl)c(OCc2cc(-c3ccccc3Cl)on2)c1,10.7µM,.,.,?,?,?
O=C1/C(=C/c2cccnc2)SC(=S)N1CCc1ccccc1,11µM,/,?,.,.,?
SMILES,FLuc modulator,SMN2 splice enh,ELG1 genotoxic,NPC1 promoter act,Rab9 prom act,ELG1 DNA repair
O=C(Nc1cccc(-c2ccc(N3CCOCC3)nn2)c1)c1ccccc1Cl,1.7µM,/,.,?,3.5µM,?
Cc1ccc(-c2nn(-c3ccccc3)c3[nH]c(=O)c(CNCCN(C)C)cc23)cc1,.,.,.,.,.,.
Cc1ccc(-c2cc(C(=O)Nc3cccnc3)[nH]n2)c(O)c1C,3.4µM,/,9.2µM,?,4µM,?
COc1cc2c(cc1OC)-c1cc(Nc3ccc4c(c3)OCCO4)nc(=O)n1CC2,15µM,.,?,.,.,?
C/C=C/c1ccc(OCC(=O)Nc2ccncc2)c(OC)c1,?,/,.,.,.[1.84 µM],.
Cc1nc(N)sc1C(=O)N/N=C/c1ccccc1[N+](=O)[O-],.,14.1µM,.,2.82µM,2µM,?
CCOc1cc(Br)c(Br)c(C=Nc2ccc(NC(C)=O)cc2)c1O,.,.,.,.,.,.
CNC(=S)N/N=C/c1ccc(-c2ccc(Cl)c([N+](=O)[O-])c2)o1,.,/,.,.,.,?
CC(NC(=O)c1cc(-c2ccncc2)nc2ccc(Cl)cc12)C1CCCO1 (stereo unspecified),.,/,.,.,.,.
Cc1ccc(Nc2nc(-c3cccnc3)nc3ccccc23)cc1,.,/,.,.,.,?
NC(=O)C1CCN(C(=O)c2ccc3ccccc3c2)CC1,.,/,.,.,.,?
CC(=O)c1cc(F)c(N2CCN(C(=O)c3ccco3)CC2)cc1C,.,.,.,.,.,.
Clc1ccc(-c2nnc(NC3=NCCCCC3)o2)cc1,0.426µM,?,?,0.355µM,0.316µM,?
COc1ccc(/C(C)=N/Nc2cccc(C(=O)O)c2)cc1OC,3.8µM,10µM,5.2µM,1µM,1.1µM,?
CC(=O)N1N=C(c2ccc(C)cc2)CC1c1ccc2c(c1)OCO2 (stereo unspecified),15.1µM,/,?,2.82µM,?,?
C=CCn1nc(-c2ccccc2)c(N2CCCCC2)cc1=O,.,.,.,.,.,.
COc1ccc(-c2csc(CCn3nc(C)cc3C)n2)cc1,?,.,.,.,.,.
CCOc1ccc(NC(=S)Nc2cc(-c3ccccc3)[nH]n2)cc1,21.3µM,.,.,.,.,?
CC1=C(C(=O)Nc2ccc(C)cc2C)C(c2ccccc2)n2nc(SCC(=O)c3ccc(C)cc3)nc2N1 (stereo unspecified),.,/,/,/,/,/
Oc1ccc(C23CC4CC(CC(C4)C2)C3)cc1O,15.1µM,/,.,.,.,.
Cc1ccc(/C=N/NC(=O)c2cccc(NC(=O)c3ccccc3C)c2)o1,?,/,.,.,.,.
O=C(COC(=O)C1CCCCC1)Nc1ccccc1OC(F)F,24µM,.,.,.,.,.
COc1ccc2cc(C(=O)Nc3ccccc3)sc(=O)c2c1OC,.,.,.,.,.,?
CCOC(=O)N1CCN(C(=O)c2ccccc2NC(=O)COc2ccccc2)CC1,.,/,.,.,.,?
CC(C)(C)NC(=O)CN(C(=O)CCC(=O)Nc1nccs1)c1ccc2c(c1)OCCO2,.,/,.,.,.,.
SMILES,FLuc modulator,SMN2 splice enh,ELG1 genotoxic,NPC1 promoter act,Rab9 prom act,ELG1 DNA repair
O=C(c1ccc(Cl)c(Cl)c1)c1cnc(Nc2ccccc2)s1,.,.,.,.,.,?
Cc1cccc(NC(=O)c2cc(-c3cc(C)ccc3O)n[nH]2)c1,3µM,/,?,1.1µM,?,?
CC(=O)c1ccc(Nc2nc(-c3cccnc3)cs2)cc1,?,/,?,.,.,?
CCN(CC)S(=O)(=O)c1cccc(N=Nc2c(O)c3ccccc3oc2=O)c1,27µM,/,.,.,.,?
Cc1nc(N)sc1C(=O)N/N=C/c1c[nH]c2ccccc12,19µM,.,8.2µM,.,.,?
Cc1cccc(NS(=O)(=O)c2ccccc2)n1,.,.,.,.,.,.
O=C(Nc1nccs1)c1ccc(N2CCOCC2)c([N+](=O)[O-])c1,12µM,/,?,1.8µM,2.2µM,?
